HT1080NT lethal = qHTS for induction of synthetic lethality in tumor cells producing 2HG: qHTS for the HT-1080-NT fibrosarcoma cell line; HT-1080-NT fibrosarcoma viability, CellTiter-Glo ATP luminescence, 48 h; Potency, µM (titrated, usually from 46.1 µM), for the others: top-dose activity, negative = less viability, usual class: cytotoxic; 360,000 tested, 1.6% active;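 further: NT is the 2HG producing partner of a matched IDH1 knockdown line; 0% = DMSO-treated cells and -100% = media-only wells without cells; nearly all actives have a fitted effect of over 55% in size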
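Luminescent CellTiter-Glo readout after 48 hours of compound exposure at 37 degrees C defined viability of HT-1080-NT cells. Activity was normalized to DMSO wells and cell-free media wells; concentration-response curves were fitted and assigned curve classes.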
KB-3-1 cytotox = qHTS assay for MDR1-selective chemotherapeutics: Primary screen using the parental adenocarcinoma cell KB-3-1. KB-3-1 viability, CellTiter-Glo ATP luminescence, 72 h. Potency, µM (doses to about 46.1 µM), actives largely listed as cytotoxic. 400,000 tested, 1.4% active; further: on the % scale 0 is the no-effect control and ±100 the full control effect; nearly all actives have a fitted effect of over 60% in size
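Parental KB-3-1 adenocarcinoma cells in phenol-red-free DMEM with 10% FBS were pin-treated with compounds at several concentrations, incubated 72 h at 37 °C, and viability read by CellTiter-Glo luminescence; concentration-effect curves were fitted after normalization.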
MCF10A rereplic = A quantitative high throughput screen for small molecules that induce DNA re-replication in MCF 10a normal breast cells | MCF 10A DNA re-replication, Hoechst nuclear intensity, 48 h | Potency, µM (highest dose often 46.1 µM), for the others: top-dose activity, positive = re-replication, usual class: activators | 350,000 tested, 2.9% active | AID 624296, 2012; further: % of control where 0% means no effect; nearly all actives have a fitted effect of over 50% in size
KB-V1 cytotox = qHTS assay for MDR1-selective chemotherapeutics: Primary screen using the drug-selected MDR subline cells KB-V1; KB-V1 MDR cells viability, CellTiter-Glo, 72 h; 400,000 tested, 3.4% active; Potency, µM (series often up to 46.1 µM), actives largely listed as cytotoxic; AID 1347076, 2019; further: on the % scale 0 is the no-effect control and ±100 the full control effect; nearly all actives have a fitted effect of over 60% in size
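Following 72 h at 37 degrees C with compound, KB-V1 cell viability was read by CellTiter-Glo luminescence, medium being phenol-red-free DMEM plus 10% FBS; concentration-response parameters came from normalized, curve-fitted qHTS data.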
SW480 rereplic = A quantitative high throughput screen for small molecules that induce DNA re-replication in SW480 colon adenocarcinoma cells; SW480 DNA re-replication, Hoechst DNA content imaging, 48 h; Potency, µM (series often up to 46.1 µM), without a hit: top-dose re-replication activation, hits mostly activators; 340,000 tested, 1.8% active; AID 624297, 2012; further: % of control where 0% means no effect; nearly all actives have a fitted effect of over 55% in size
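Image-based read-out: total Hoechst fluorescence of nuclei (405 nm excitation, 500-530 nm emission), with hits raising the fraction of high-intensity nuclei. SW480 colon cells incubated 48 hr with compounds at 37 C.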
HT1080 IDH1KD tx = qHTS for induction of synthetic lethality in tumor cells producing 2HG: qHTS for the HT-1080-IDH1KD cell line; HT-1080 IDH1 knockdown viability, ATP luminescence, 48 h; Potency, µM (highest dose often 46.1 µM), without a hit: at the top dose activity, negative = toxicity, hits mostly cytotoxic; 360,000 tested, 2% active;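 further: 0% = DMSO wells and -100% = cell-free medium wells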
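% activity derives from luminescence (CellTiter-Glo), normalised to DMSO and no-cell wells. HT-1080-IDH1KD cells, 750/well, had 48 h compound exposure at 37 °C.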
The depositor's hits bear a star; i = inactive; ? = inconclusive; . = not tested or not shown; [ ] = remark or other dose. Sampled rows, rich in hits. Any-hit rate of the full collection: about 8%. The call rests on the fitted dose curve; in most records, active means well fitted curve in the direction sought with a large enough effect; inconclusive means small, poorly fitted or top-dose-only effect, or another doubt; inactive means no such curve, though single readings can be large; an effect the other way counts as inactive or inconclusive. Potency means the concentration at half of the fitted maximal effect.

SMILES | HT1080NT lethal | KB-3-1 cytotox | MCF10A rereplic | KB-V1 cytotox | SW480 rereplic | HT1080 IDH1KD tx
Cc1ccc(CCNC(=O)c2ccc(CSCc3ccccc3Cl)o2)cc1 | . | i | . | i | . | .
Cc1cccc(-n2c(C)cc(/C=N/n3cnnc3)c2C)c1 | -12.8% | ? | ? | 18.4µM* | 8.3% | -10.3%
COCc1cc(C)nc(OCC(=O)N/N=C/c2ccccc2O)c1C#N | ? | i | 8.1% | i | 5.3% | 18.4µM*
CC(C)Oc1cccc(C(=O)C2CCCN(Cc3cccn3-c3ccccn3)C2)c1 (centres undefined) | 23.1µM* | ? | 11.0% | ? | ? | 20.6µM*
CC(=O)/C(=N/Nc1ccccc1)Sc1nnc(CCc2ccccc2)n1-c1ccccc1 | -4.1% | i | -9.9% | 23.1µM* | ? | -2.9%
CCOC(=O)c1cnc2ccc(OCC)cc2c1NCc1ccccc1 | -11.8% | ? | 20.6µM* | 1.84µM* | -2.3% | ?
CCC(C)NC(=O)CCSc1nc(-c2ccc3c(c2)OCO3)cc(C(F)(F)F)n1 (centres undefined) | . | i | . | i | . | .
CCOc1cc2c3c(c1)C1(C(=O)N3C(C)(C)CC2C)C(C#N)=C(N)N2C(=C1C#N)Nc1ccccc12 (centres undefined) | -10.2% | i | 16.4µM* | i | 1.6% | -10.8%
O=S(=O)(c1ccccc1C(F)(F)F)N1CCN(c2nc(-c3cccs3)nc3ccccc23)CC1 | . | i | . | i | . | .
O=C(/C=C/c1c(F)c(F)c(F)c(F)c1F)Nc1cccc([S+](=O)([O-])Nc2ccccc2F)c1 | . | i | . | i | . | .
Cc1c(CCO)sc[n+]1CCc1ccccc1 | . | i | . | i | . | .
CCOc1ccc(C2C=C(c3ccc(F)cc3)Nc3ncnn32)cc1 (centres undefined) | 2.3% | i | -1.0% | i | 3.1% | -1.9%
c1ccc(CCN=C2CCCc3c2[nH]c2ccccc32)cc1 | 2.6% | 13µM* | 0.0% | ? | -7.0% | 24.4%
Cc1ccc(C)c(S(=O)(=O)C(C#N)c2nc3ccccc3nc2N2CC(C)OC(C)C2)c1 (centres undefined) | ? | 18.4µM* | ? | ? | ? | ?
Cc1cc(C(=O)N/N=C/c2ccc(-c3ccccc3Cl)o2)n[nH]1 | 1.4% | ? | ? | 23.1µM* | -36.3% | -0.6%
COc1ccc(OC)c(/C=N\NC(=O)c2ccc(-c3ccccc3)cc2)c1 | 3.5% | i | ? | i | 0.9% | 14.9%
CCn1c2c(c(=N)c3c1CCC3)CCCC2 | ? | 11.6µM* | 9.0% | ? | 5.0% | -19.4%
O=C(CCl)Nc1cc(SCC(O)CO)cc([N+](=O)[O-])c1 (centres undefined) | 1.84µM* | 5.8µM* | ? | ? | 5.8µM* | 1.64µM*
CC1CCCN(CC(O)COc2ccc(-c3ccccc3)cc2)C1 (centres undefined) | 18.4µM* | ? | ? | i | ? | ?
COc1ccc(-c2nnc3c4ccccc4c(C)nn23)cc1 | ? | i | 6.9% | 3.66µM* | -11.0% | ?
CC1CCN(c2oc(-c3cccc4ccccc34)nc2C#N)CC1 | -5.3% | i | 10.3µM* | i | 2.9% | -23.6%
CCOC(=O)CSCc1cn2cc(Cl)ccc2n1 | 8.0% | i | 0.6% | i | -2.0% | 3.9%
COc1cc(NC(=O)Cn2c(=O)n(Cc3ccccc3OC)c(=O)c3cccnc32)cc(OC)c1 | . | i | . | i | . | .
Cn1c(/C(C#N)=C/c2ccncc2)nc2ccccc21 | -0.9% | i | ? | i | 18.4µM* | 3.3%
CCN(CC)[C@@H](C)CN1c2ccccc2Sc2ccccc21 | . | . | 11.2%[20.6 µM] | . | 18.2%[20.6 µM] | .
SMILES | HT1080NT lethal | KB-3-1 cytotox | MCF10A rereplic | KB-V1 cytotox | SW480 rereplic | HT1080 IDH1KD tx
CN(C)c1ccc(C(CN)c2c[nH]c3ccccc23)cc1 (centres undefined) | -23.0% | i | 20.3% | i | i[1.84 µM] | -9.8%
COc1ccc(-c2cc(C(=O)Oc3ccc(Br)cc3)c3ccccc3n2)cc1 | . | i | . | i | . | .
CN(C)S(=O)(=O)c1ccc2c(c1)N(CC(=O)N1CCN(c3cccc(Cl)c3)CC1)CCS2 | . | i | . | ? | . | .
Cc1ccc(CCNC(=O)CN(c2ccc(C(C)C)cc2)S(=O)(=O)c2c(C)nn(C)c2C)cc1 | . | i | . | i | . | .
O=C(COc1cccc2cccnc12)N/N=C/c1ccccc1O | -15.3% | ? | -16.9% | 11.6µM* | -22.0% | -28.7%
Cc1nn(CC(=O)Nc2cc(S(=O)(=O)N(C)C)ccc2Cl)c(C)c1[N+](=O)[O-] | 7.9% | i | 17.3% | 20.6µM* | -3.7% | -3.3%
Cc1cc(C(=O)OCC(=O)N2CC(=O)Nc3ccccc32)c(C)n1-c1ccccc1 | 10.0% | i | 7.2% | 16.4µM* | -69.5% | 7.5%
Cc1occc1C(=O)O/N=C(\N)c1ccccc1 | ? | i | -3.5% | ? | 5.5% | ?
Cc1cccc(C2=NN(c3ccccc3)[C@@H](C(=O)N3CCOC3=O)[C@@H]2C)c1 | -5.2% | i | 15.7% | i | -24.9% | -13.7%
CC(=O)c1c(-c2ccccc2)[nH]c2ccccc12 | ? | ? | 16.4µM* | 7.31µM* | ? | ?
O=C(Nc1ccc(Cl)cc1)Nc1csc([N+](=O)[O-])c1 | 13µM* | i | ? | ? | 63.1% | 10.3µM*
Cc1ccc(C)c(N(C)C(=O)CCNC(=O)Cn2cnc3ccccc3c2=O)c1 | . | i | . | i | . | .
O=S(=O)(NCC(c1ccco1)N1CCN(c2ccccc2F)CC1)c1ccc(F)cc1 (centres undefined) | -12.5% | i | 8.9% | i | 22.3% | -14.2%
Cc1ccc(S(=O)(=O)N2CCCc3cc(NS(=O)(=O)c4cc(F)ccc4F)ccc32)cc1 | . | ? | . | i | . | .
Cc1ccc(-c2nc3ncccc3o2)cc1NC(=O)c1ccc([N+](=O)[O-])o1 | ? | ? | 2.31µM* | 18.4µM* | 2.06µM* | ?
CCCN(CCC)CCCNC(=O)c1cc2c(-c3ccc(OC)c(OC)c3)nn(C)c2s1 | ? | i | 18.4µM* | ? | ? | 20.6µM*

Compound activity from PubChem.
